GALC G270D act: enhancers of human galactocerebrosidase G270D mutant activity in cells. Potency, µM (series often up to 57.5 µM), hits mostly activators. 145M-Twi-hGALC-G270D cells (Twitcher mouse brain line with human GALC G270D), HMU-beta-Gal fluorescence, 48 h. P54803. actives 0.1% (n = 45,000). AID 1159614; note: 0% is about no effect; nearly all actives have a fitted effect of over 65% in size
Target sequence (P54803 whole entry G286D): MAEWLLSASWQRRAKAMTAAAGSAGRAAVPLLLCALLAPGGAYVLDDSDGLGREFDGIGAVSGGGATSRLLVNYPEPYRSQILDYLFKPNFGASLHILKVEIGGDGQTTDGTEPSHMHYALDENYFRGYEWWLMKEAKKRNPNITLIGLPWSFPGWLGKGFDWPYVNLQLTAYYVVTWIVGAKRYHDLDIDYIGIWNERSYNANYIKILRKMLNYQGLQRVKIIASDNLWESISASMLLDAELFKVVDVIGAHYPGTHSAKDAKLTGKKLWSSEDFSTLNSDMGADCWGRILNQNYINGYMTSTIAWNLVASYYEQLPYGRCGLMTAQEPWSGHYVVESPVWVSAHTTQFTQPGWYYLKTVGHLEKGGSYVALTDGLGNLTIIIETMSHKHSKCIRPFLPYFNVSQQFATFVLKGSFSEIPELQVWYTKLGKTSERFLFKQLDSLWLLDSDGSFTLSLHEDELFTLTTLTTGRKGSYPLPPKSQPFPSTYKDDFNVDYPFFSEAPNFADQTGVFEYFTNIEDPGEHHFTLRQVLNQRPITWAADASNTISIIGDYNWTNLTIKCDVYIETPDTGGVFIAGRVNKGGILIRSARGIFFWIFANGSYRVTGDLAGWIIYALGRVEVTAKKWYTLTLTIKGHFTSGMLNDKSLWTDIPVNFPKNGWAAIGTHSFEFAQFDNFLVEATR
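Fluorescence readout: HMU-β-gal cleavage by mutant GALC (0.1 mM final, citrate/phosphate pH 5.2 with 1 mg/mL taurocholate), stopped with carbonate/bicarbonate plus Triton X-100. Cells: murine Twitcher 145M-Twi expressing human G270D GALC; qHTS for activators.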
PMP22 txn prim: modulators of PMP22 gene transcription in S16 Schwann cells; S16 Pmp22-F2sN Schwann cells, FLuc/NLuc coincidence luminescence, 24 h; actives 2% (n = 43,000); Potency, µM (titrated, usually from 57.5 µM), inactives show top-dose activity change, negative = inhibition, actives largely listed as inhibitors; AID 1508649; active = clear falling dose curves in both reporters; inconclusive = both reporters move, but less clearly or upward; inactive = either reporter flat; the % is the NLuc reporter signal; note: % is set by controls: 0 for no effect and ±100 for the full control effect
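S16 Schwann cells carrying FLuc/NLuc coincidence reporter in the Pmp22 3' UTR treated with compound 24 h at 37C; FLuc then NLuc luminescence read sequentially by dual-luciferase reagents.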
pS6 MEF inh: reduces mTORC1 signaling in Tsc2 and p53 null MEF cells | Tsc2-/- p53-/- MEF, phospho-rpS6 immunofluorescence/PI, 24 h | Potency, µM (titrated, usually from 38.3 µM), for inactives: at the top dose activity change, negative = inhibition, hits mostly inhibitors | actives 0.78% (n = 44,000);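 note: plate controls were DMSO for no effect and rapamycin for full effect; nearly all actives have a fitted effect of over 50% in size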
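Compounds act on Tsc2-/-, p53-/- fibroblasts carrying an empty vector for 24 h before fixation and dual staining for phospho-S6 and DNA (propidium iodide). Values are percentages of cells above a rapamycin-defined pS6/PI threshold.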
p53null 32C tox: kills p53 null cells at the permissive temperature | H1299-neo p53 null cells, ATP luminescence, 24 h, 32C | Potency, µM (highest dose often 46.1 µM), inactives show at the highest dose activity change, negative = cytotoxicity, actives largely listed as cytotoxic | actives 0.62% (n = 55,000) | AID 903;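 note: 0% = DMSO only and -100% = full killing by 100 µM tamoxifen; nearly all actives have a fitted effect of over 55% in size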
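Cells lacking p53 (H1299-neo) are plated at 600 per well and allowed to settle overnight at 37C. Test compounds (up to 46 uM) are added and held 24 hours at 32C, then ATP is quantified by luminescence.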
S16 F2sN tox: toxic to S16 Pmp22-F2sN Schwann cells; S16 Pmp22-F2sN Schwann cells viability, CellTiter-Glo, 24 h; Potency, µM (titrated, usually from 57.5 µM), inactives show at the highest dose activity change, negative = cytotoxicity, actives largely listed as cytotoxic; actives 0.48% (n = 43,000); AID 1508642; note: % is set by controls: 0 for no effect and ±100 for the full control effect; nearly all actives have a fitted effect of over 65% in size
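S16 Pmp22-F2sN Schwann cells (500-1,000/well) in phenol-red-free DMEM with 10% FBS received 23 nL compound by pin tool for 24 h at 37 °C. Viability was then read as CellTiter-Glo luminescence after 15 min at room temperature.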
p53null 39C kill: selectivity test: cytotoxicity in p53 null cells, nonpermissive temperature | H1299 p53-null (neo) cells, 39C, ATPlite viability, 24 h | Potency, µM (highest dose often 46.1 µM), without a hit: at the highest dose activity, negative = cell killing, most hits filed as cytotoxic | actives 0.97% (n = 55,000) | AID 904;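 note: 0% = DMSO only and -100% = full killing by 100 µM tamoxifen; nearly all actives have a fitted effect of over 50% in size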
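ATP-luminescence viability readout (ATPlite, 20 min RT) after 24 hr compound treatment at 39C of H1299-neo or H1299-p53A138V cells; titration up to 46 uM; normalized to DMSO and 100 uM tamoxifen; Hill-fit AC50.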
Starred values were filed as active, the others as inactive; i = inactive; ? = inconclusive; . = no result given; [ ] = dose if it differs, or a comment. A selection: hits, their analogues and other compounds. The true share with any hit is near 3%. Unless noted, calls come from the whole dose curve; as a rule, active = well fitted curve in the direction sought with a large enough effect; inconclusive = small, poorly fitted or top-dose-only effect, or another doubt; inactive = no such curve, though single readings can be large; an effect the other way counts as inactive or inconclusive. Potency is the fitted concentration of half-maximal effect.

SMILES | GALC G270D act | PMP22 txn prim | pS6 MEF inh | p53null 32C tox | S16 F2sN tox | p53null 39C kill
Cc1cc(C)c(-c2n[nH]c3c2C(c2ccccc2F)N(Cc2ccco2)C3=O)c(O)c1 (stereo not drawn) | i | ? | 13.1µM* | 14.3% | -14.9% | 15.8µM*
Cc1cccc(OC(=O)c2cc(-c3ccc4c(c3)OCCO4)on2)c1 | i | -12.7% | -2.0% | ? | -5.6% | 25.1µM*
Cc1csc2nc(-c3cccc(NC(=O)c4ccccc4Cl)c3)cn12 | i | -27.7% | -32.9% | -25.7% | 13.3% | ?
COC(=O)CCCn1c(-c2ccc(C)cc2)c(C)n2c3c(=O)n(C)c(=O)n(C)c3nc12 | i | ? | -2.6% | 9.7% | 5.9% | ?
CC(C)OCCCN1C(=O)c2[nH]nc(-c3ccccc3O)c2C1c1ccc(OCc2ccccc2)cc1 (stereo not drawn) | i | ? | ? | 47.7% | ? | 12.6µM*
O=C1CC(c2nc3ccccc3n2CCCCOc2ccccc2)CN1c1ccccc1Cl (stereo not drawn) | i | ? | -1.9% | ? | -24.2% | 12.6µM*
CC(C)NC(=O)C1CCN(C(=O)c2cc3sccc3n2Cc2ccc(Cl)cc2)CC1 | i | 9.46µM* | 0.6% | 14.5% | ? | -6.6%
COc1cc(NC(=O)c2cccc(F)c2)ccc1NC(=O)c1cc2ccccc2o1 | i | -10.6% | 16.5µM* | -0.2% | -0.4% | -1.7%
COC(=O)c1ccc(Nc2nc(-c3ccc(C)cc3)nc3ccccc23)cc1 | i | -30.9% | -5.8% | ? | 2.0% | 15.8µM*
CCOC(=O)c1c(C)n(-c2ccccc2)c2ccc(OC(=O)c3cc(OC)cc(OC)c3)cc12 | i | -15.1% | 10.0% | -5.2% | -1.8% | 2.9%
CCC1CCc2c(sc(NC(=O)C3c4ccccc4Oc4ccccc43)c2C#N)C1 (stereo not drawn) | . | . | -10.0% | 21.2% | . | 13.1%
COc1ccc(Nc2c3c(nc4ccc(NC(=O)/C=C/c5cccc(OC)c5OC)cc24)CCCC3)cc1OC | i | ? | 3.69µM* | 10µM* | ? | 3.16µM*
CC(=O)Nc1cccc(NC(=O)C(=O)NCCc2csc3nc(-c4ccccc4F)nn23)c1 | i | -1.0% | 0.8% | -0.1% | -0.4% | -3.7%
Cc1ccc(CSc2nc3cccnc3n2Cc2ccc(C(=O)NCCc3cccs3)cc2)cc1 | i | ? | -19.9% | 4.47µM* | -20.5% | 3.98µM*
COc1ccc(/C=N/Nc2cc(OC)ncn2)cc1 | . | . | . | . | . | 8.5%[1.84 µM]
Cc1ccc(NC(=O)N(Cc2c[nH]c3ccccc23)C2CCCCCC2)cc1C | i | ? | 2.1% | -16.2% | -14.1% | -5.3%
CCc1ccccc1N1CC(c2nc3ccccc3n2CCC2CCCCC2)CC1=O (stereo not drawn) | i | ? | -0.9% | ? | ? | 15.8µM*
COc1ccccc1CNC(=O)Cn1c(=O)ccc2cc(S(=O)(=O)N3CCC(C)CC3)ccc21 | i | -16.5% | ? | 16.8% | -1.5% | 19.5%
COc1ccc(C)cc1NC(=O)Cn1c(=O)oc2cc(S(=O)(=O)NCc3ccccc3)ccc21 | i | -4.8% | -1.4% | 8.3% | 6.1% | 9.8%
CCOc1ccccc1Nc1sc(C(=O)c2ccc(Cl)cc2)c(N)c1C(=O)NCCc1ccccc1 | i | ? | -0.9% | 2.1% | 2.1% | -20.3%
O=C1CC(c2ccccc2)SC(N(c2ccccc2)c2ccccc2)=N1 (stereo not drawn) | . | . | . | . | . | -5.4%[1.84 µM]
c1ccc(CSc2ccc(-c3ccco3)nn2)cc1 | . | . | . | 11.2µM* | . | ?
Nc1c(C(=O)Nc2ccccc2F)sc2nc3c(cc12)CCCCCC3 | i | ? | ? | 0.9% | ? | -7.0%
CCn1c(=NC(=O)c2ccc3c(c2)OCCO3)sc2c(C)ccc(OC)c21 | i | 9.17µM* | -18.6% | -18.0% | 2.4% | ?
CC(C)(C)c1ccc(/C=C/C(=O)Nc2ccc(S(N)(=O)=O)cc2)cc1 | i | ? | -18.5% | 25.1µM* | ? | ?
SMILES | GALC G270D act | PMP22 txn prim | pS6 MEF inh | p53null 32C tox | S16 F2sN tox | p53null 39C kill
COc1ccc(OCCCC(=O)Nc2cccc([N+](=O)[O-])c2C)cc1 | . | . | . | . | . | -8.4%[1.84 µM]
Cc1ccccc1Nc1c(-c2ccc(N3CCOCC3)cc2)nc2ccc(Cl)cn12 | i | -0.4% | 0.4% | ? | -16.1% | 12.6µM*
COc1ccc(NC(=O)c2ccc3c(SCC(=O)O)c4c(nc3c2)CCCC4)cc1OC | i | -67.1% | 0.5% | -16.0% | ? | -9.9%
COC(=O)N/N=C/c1c(C)nn(-c2cccc(Cl)c2)c1Cl | . | . | . | 6.2% | . | .
O=C(CSc1nc2ccccc2c(=O)n1-c1ccccc1)N1CCc2ccccc21 | . | . | . | . | . | 2.5%[1.84 µM]
O=C(NCC1CCN(Cc2cccc(Cl)c2)CC1)Nc1ccc(F)c(Cl)c1 | i | -33.1% | 18.5µM* | 4.5% | ? | ?
COCCN1C(=O)c2[nH]nc(-c3ccccc3O)c2C1c1ccc(Cl)c(Cl)c1 (stereo not drawn) | i | ? | 0.0% | 50.6% | ? | 15.8µM*
COc1ccc(NS(=O)(=O)c2ccc(N3CCCCS3(=O)=O)cc2)cc1Cl | i | 7.27µM* | -10.1% | 4.4% | ? | 5.6%
CCOC(=O)c1cc2c(=O)n3ccccc3nc2n(Cc2ccco2)c1=NC(=O)c1c(F)cccc1Cl | i | 15µM* | -20.8% | -2.0% | ? | -6.9%
CCCN(CCC)CC(O)Cn1cc(/C=C/C(=O)c2ccc(OC)cc2)c2ccccc21 (stereo not drawn) | 28.2µM* | ? | 14.7µM* | ? | ? | ?
COc1ccc(N2CCN(C(=O)c3cn(CC(C)C)c(=O)c4c3c3ccccc3n4C)CC2)cc1 | i | ? | -0.6% | 13.8% | ? | 12.0%
COc1cccc(-c2nnc(Nc3nc4c(F)cccc4s3)o2)c1 | . | . | . | ? | . | 2.51µM*
CCOc1ccccc1NS(=O)(=O)c1ccc2oc(=O)c3ncn(C)c3c2c1 | . | . | -1.3% | -18.4% | . | 20µM*
CC(=O)c1ccc(NC(=O)CSc2nnc3ccc(-c4ccc(Cl)cc4)nn23)cc1 | i | -21.7% | -0.5% | 9.2% | 9.4% | ?
CCc1nnc2c(Nc3cccc(C(C)=O)c3)nc3ccccc3n12 | i | ? | 0.6% | 1.5% | 2.2% | -9.5%
Fc1ccc(-c2cn3cc(Cc4ccccc4Cl)sc3n2)cc1 | i | -3.6% | -2.6% | ? | -1.3% | 7.94µM*
CCC(CO)Nc1ncnc2c1cnn2-c1ccc(C)cc1 (stereo not drawn) | i | ? | 9.7% | 15.8µM* | -12.0% | 20.3%
COc1ccc2[nH]cc(CCNC(=O)Nc3cc(C)cc(C)c3)c2c1 | i | 2.5% | -2.4% | 10.8% | 2.6% | 20µM*
CC(c1cc2ccccc2s1)N(O)C(N)=O (stereo not drawn) | i | . | . | . | . | .

Screens deposited in PubChem BioAssay by National Center for Advancing Translational Sciences (NCATS).
